MCF10A rereplic: induces DNA re-replication in MCF 10a normal breast cells; MCF 10A DNA re-replication, Hoechst nuclear intensity, 48 h; Potency, µM (series often up to 46.1 µM), inactives show at the highest dose activity, positive = re-replication, hits mostly activators; actives 2.9% (n = 350,000); also: % of control where 0% means no effect; nearly all actives have a fitted effect of over 50% in size
KB-V1 MDR tox: kills drug-selected multidrug resistant KB-V1 cells; KB-V1 MDR cells viability, CellTiter-Glo, 72 h; Potency, µM (series often up to 46.1 µM), most hits filed as cytotoxic; actives 3.4% (n = 400,000); AID 1347076; also: % is scaled to controls: 0 for no effect and ±100 for the full control effect; nearly all actives have a fitted effect of over 60% in size
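KB-V1 MDR subline cells in DMEM (phenol-red free, 10% FBS) exposed to compounds in qHTS concentration series for 72 h at 37 degrees C. Viability read by CellTiter-Glo luminescence; concentration-effect curves fitted after normalization and correction.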
HT1080-NT tox: kills 2HG-producing HT-1080-NT fibrosarcoma cells. HT-1080-NT fibrosarcoma viability, CellTiter-Glo ATP luminescence, 48 h. Potency, µM (highest dose often 46.1 µM), for the others: top-dose activity, negative = less viability, actives largely listed as cytotoxic. actives 1.6% (n = 360,000). AID 686970;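 also: NT is the 2HG producing partner of a matched IDH1 knockdown line; 0% = DMSO-treated cells and -100% = media-only wells without cells; nearly all actives have a fitted effect of over 55% in size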
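Viability of the 2HG-overproducing fibrosarcoma line after 48 hours of compound exposure at 37 degrees C was determined by luminescence with CellTiter-Glo, and concentration-effect curves were then fitted and categorized.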
SW480 rereplic: DNA re-replication induction in SW480 cells. SW480 DNA re-replication, Hoechst DNA content imaging, 48 h. Potency, µM (top dose mostly 46.1 µM), without a hit: top-dose re-replication activation, actives largely listed as activators. actives 1.8% (n = 340,000); also: % of control where 0% means no effect; nearly all actives have a fitted effect of over 55% in size
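DNA re-replication was detected as more nuclei of elevated Hoechst intensity after 48 hr exposure to compound (23 nL pinned per well of 250 cells).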
KB-3-1 cytotox: KB-3-1 parental cell cytotoxicity; KB-3-1 viability, CellTiter-Glo ATP luminescence, 72 h; Potency, µM (series often up to 46.1 µM), most hits filed as cytotoxic; actives 1.4% (n = 400,000); AID 1347075; also: % is scaled to controls: 0 for no effect and ±100 for the full control effect; nearly all actives have a fitted effect of over 60% in size
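Screening of KB-3-1 cells (DMEM, 10% FBS, phenol-red free) ran from lowest to highest compound concentration; after 72 h at 37 °C viability was read luminescently and curves fitted.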
HT1080 IDH1KD tx: toxicity to HT-1080 IDH1 knockdown cells (counter line). HT-1080 IDH1 knockdown viability, ATP luminescence, 48 h. Potency, µM (top dose mostly 46.1 µM), for inactives: at the top dose activity, negative = toxicity, usual class: cytotoxic. actives 2% (n = 360,000);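 also: 0% = DMSO wells and -100% = cell-free medium wells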
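After a 2 h attachment period, IDH1KD HT-1080 cells took pin-transferred compound for 48 h at 37 °C; ATP-based luminescence after 10 min room-temperature reagent incubation reported viability.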
Starred values were filed as active, the others as inactive; i = inactive; ? = inconclusive; / = no result shown; [ ] = remark or other dose. Rows were chosen to be rich in hits. Some 8% of all compounds tested hit in one or more screens of this group. Calls follow the shape of the dose curve; as a rule, active = well fitted curve in the direction sought with a large enough effect; inconclusive = small, poorly fitted or top-dose-only effect, or another doubt; inactive = no such curve, though single readings can be large; an effect the other way counts as inactive or inconclusive. Potency is read from the fitted curve at half-maximal effect.

SMILES	MCF10A rereplic	KB-V1 MDR tox	HT1080-NT tox	SW480 rereplic	KB-3-1 cytotox	HT1080 IDH1KD tx
COc1cccc2cc(C(=O)NCCc3c(C)[nH]c4ccc(F)cc34)c(=O)oc12	/	i	/	/	i	/
COCCNC(=O)C1CC(c2ccc(F)cc2)=NO1 (stereo not given)	11%	i	5%	1%	i	0%
COCCNc1oc(-c2ccccc2Cl)nc1S(=O)(=O)c1ccc(C)cc1	5%	/	2%	-3%	/	-1%
Cc1ccc(S(=O)(=O)N2CCC(=O)N(C(COCc3ccc(Cl)c(Cl)c3)Cc3ccccc3)CC2)cc1 (stereo not given)	23µM*	i	-3%	-36%	i	1%
CC(SC(=S)N1CCOCC1)C(=O)O (stereo not given)	6%	?	-17%	3%[9.22 µM]	i	-5%
COc1ccc(Cn2ccc3nc(C)c(C(=O)Nc4ccc(OC)cc4OC)cc3c2=O)cc1	/	i	/	/	i	/
COc1cc(C2Nc3ccccc3C(=O)N2Cc2ccco2)ccc1O (stereo not given)	/	i	/	/	i	/
CC1(c2ccc(OC(F)F)cc2)NC(=O)N(CC(=O)Nc2ccc(OC(F)F)cc2)C1=O (stereo not given)	4%	i	?	2%	i	-28%
COc1ccc(-c2nc(-c3ccccc3)c(-c3cc([N+](=O)[O-])ccc3C)[nH]2)cc1OC	5%	i	-18%	-7%	?	-9%
COc1ccc(CCN=C(N)NS(=O)(=O)c2ccc(C)cc2)cc1	-4%	i	1%	/	i	-15%
Cc1cc(N2CCN(C)CC2)nc2ccc(NC(=S)N3CCN(c4ccc(Cl)cc4)CC3)cc12	29µM*	i	?	12µM*	i	?
CCOc1ccc(N2CC(C(=O)Nc3cc(S(=O)(=O)N4CCCCC4)ccc3C)CC2=O)cc1 (stereo not given)	12%	18µM*	0%	6%	i	-2%
COc1ccc(-c2nc(NC(=O)c3cc(C(C)(C)C)nn3C)sc2C)cc1	15µM*	2.3µM*	16µM*	16µM*	i	?
CN1CCN(c2nc(-c3ccccc3)nc(-c3ccc(F)cc3)c2C#N)CC1	?	i	-1%	?	i	4%
O=C(C1=C(O)C(=O)N(CCc2ccccc2)C1c1cccs1)c1ccco1 (stereo not given)	-2%	?	-7%	-8%	i	-2%
O=C(NCc1cccs1)C(=O)NCC1OCCCN1S(=O)(=O)c1cccs1 (stereo not given)	-12%	i	2%	-2%	i	-4%
COc1cc2cc(C)nc(Cc3cccc4ccccc34)c2cc1OC	13µM*	i	?	5%	i	?
CCCCCCCc1ccc(-c2ccc(O)cc2)nc1	?	i	-14%	-3%	i	?
C=CCn1c(O)c(N=NC(=S)Nc2ccccc2F)c2cc(S(=O)(=O)N3CCOCC3)ccc21	8%	?	?	13%	?	?
CCC(=O)N1CCc2cc(S(=O)(=O)NCCC(=O)Nc3ccc(C)cc3C)ccc21	/	i	/	/	i	/
Cc1ccc(S(=O)(=O)Oc2ccc(/C=C(/NC(=O)c3ccccc3)C(=O)NCC(=O)O)cc2)cc1	-3%	i	-4%	6.5µM*	i	2%
CCOc1ccc(NC(=O)CN2C(=O)C3(SCC(=O)N3c3ccc(F)cc3)c3ccccc32)cc1 (stereo not given)	/	i	/	/	i	/
N#Cc1cc2cc(Cl)ccc2[nH]c1=O	/	i	9%	/	4.6µM*	7%
CCc1nc(SCC(=O)O)c(C#N)cc1C	-1%	i	13%	-22%	i	11%
CN1CCN(C(=O)c2ccc(Cl)c(S(=O)(=O)N3CCCCCC3)c2)CC1	-9%	?	6%	-5%	i	10%
CCn1c2ccccc2c2cc(NC(=O)CNCc3ccccc3OC)ccc21	7.3µM*	?	3.7µM*	7.3µM*	?	6.5µM*
COc1ccc(C#Cc2c(-c3ccc(OC)cc3)oc3ccc(-c4ccc(OC)cc4)cc23)cc1	3%	i	6%	-15%	i	2%
CCOc1ccc(NC(=S)Nc2cccc3cnccc23)cc1	0%	15µM*	-5%	-7%	i	-2%

Screening results as filed in PubChem BioAssay.
